Potency and affinity values are given separately. Active and inactive are the calls of the source.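 The calls were made as follows: active = fitted half-maximal dose no more than twice the top valid tested dose, for compounds that lower signal; inconclusive = fit invalid, or curve flat with activity between -70 and -30; inactive = potency past limit, curve flat within ±30, or signal increasing.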
Biological target: NAD-dependent protein deacylase sirtuin-5, mitochondrial (Homo sapiens) (UniProt Q9NXA8)
Sequence (Q9NXA8 whole entry, looked up): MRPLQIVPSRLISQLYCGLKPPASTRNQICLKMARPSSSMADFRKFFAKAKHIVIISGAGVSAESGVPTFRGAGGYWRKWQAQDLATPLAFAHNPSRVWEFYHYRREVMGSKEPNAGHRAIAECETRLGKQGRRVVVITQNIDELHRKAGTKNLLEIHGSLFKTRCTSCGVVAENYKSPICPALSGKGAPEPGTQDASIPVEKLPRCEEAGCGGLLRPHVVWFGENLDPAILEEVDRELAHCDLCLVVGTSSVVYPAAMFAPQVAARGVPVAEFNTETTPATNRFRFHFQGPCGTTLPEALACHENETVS
Experiment: blockers of sirtuin-5 peptide desuccinylation – biochemical, fluorescence imaging, cherry-pick, set 6, dose response (AID 720597);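 also: lower AMC signal can also come from blocking the trypsin step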
Conditions: Purified SirT5, succinyl-peptide-AMC/trypsin fluorescence; series mostly up to 15 µM

SMILES | outcome
C[C@@H]1CN([C@H](C)CO)C(=O)c2cc(NS(=O)(=O)c3ccc(Cl)cc3)ccc2O[C@@H](C)CCCCO[C@H]1CN(C)C(=O)Nc1ccc(C(F)(F)F)cc1 | inactive
C[C@H](CO)N1C[C@H](C)[C@H](CN(C)Cc2ccc(C(F)(F)F)cc2)Oc2c(NC(=O)c3nc4ccccc4s3)cccc2C1=O | inactive
Cc1ccc(S(=O)(=O)N(C)C[C@@H]2OCCCC[C@@H](C)Oc3ccc(NS(=O)(=O)c4ccccc4)cc3C(=O)N([C@@H](C)CO)C[C@@H]2C)cc1 | inactive
Cc1ccc(S(=O)(=O)N(C)C[C@@H]2Oc3ncc(C#Cc4ccc(C(F)(F)F)cc4)cc3C(=O)N([C@H](C)CO)C[C@@H]2C)cc1 | inactive
COc1ccc(S(=O)(=O)N(C)C[C@H]2OCCCC[C@@H](C)Oc3ccc(NS(=O)(=O)c4ccc(Cl)cc4)cc3C(=O)N([C@H](C)CO)C[C@H]2C)cc1 | inactive
OC[C@@H]1[C@H](c2ccccc2)C2(CN(Cc3nccs3)C2)N1Cc1cccnc1 | inactive
COc1ccc(NC(=O)Nc2ccc3c(c2)C(=O)N([C@H](C)CO)C[C@@H](C)[C@@H](CN(C)Cc2ccccc2)OCCCC[C@H](C)O3)cc1 | inactive
C[C@H](CO)N1C[C@H](C)[C@H](CN(C)S(=O)(=O)c2ccc(F)cc2)Oc2c(NC(=O)c3nc4ccccc4s3)cccc2C1=O | inactive
C/C=C/c1ccc([C@@H]2[C@@H](CO)N(C(C)=O)[C@H]2CN(C(=O)COC)C(C)C)cc1 | inactive
C[C@H](CO)N1C[C@H](C)[C@@H](CN(C)Cc2ccc(C(F)(F)F)cc2)OCCCC[C@H](C)Oc2ccc(NS(=O)(=O)c3ccc(F)cc3)cc2C1=O | inactive
CN(C)Cc1cn(CC[C@H]2CC[C@H](NS(=O)(=O)c3ccccc3)[C@H](CO)O2)nn1 | inactive
C[C@H]1CN([C@@H](C)CO)S(=O)(=O)c2ccc(C#CC3CC3)cc2O[C@@H]1CN(C)Cc1ccc(F)cc1 | inactive
COc1ccc(S(=O)(=O)N(C)C[C@@H]2OCCCC[C@H](C)Oc3ccc(NS(=O)(=O)c4ccc(Cl)cc4)cc3C(=O)N([C@@H](C)CO)C[C@H]2C)cc1 | inactive
O=S(=O)(c1ccccc1)N1CCCCN2[C@H](C1)[C@H](c1ccc(C#CC3CCCC3)cc1)[C@@H]2CO | inactive
C[C@@H]1CN([C@@H](C)CO)S(=O)(=O)c2ccc(C#CC(C)(C)O)cc2O[C@@H]1CN(C)Cc1ccc(-c2ccccc2)cc1 | inactive
C[C@H](CO)N1C[C@H](C)[C@@H](CN(C)Cc2ccccc2)Oc2ccc(N(C)C)cc2C1=O | inactive
O=C(C[C@H]1CC[C@H](NC(=O)C2CCC2)[C@H](CO)O1)NCc1ccccc1Cl | inactive
O=C(C[C@@H]1C[C@H]2c3cc(NC(=O)C4CCC4)ccc3O[C@H]2[C@H](CO)O1)NCc1ccc(-c2ccccc2)cc1 | inactive
Cc1ccc(-c2cnc3c(c2)C(=O)N([C@@H](C)CO)C[C@H](C)[C@@H](CN(C)C(=O)c2cccnc2)O3)cc1 | inactive

Reference: PubChem BioAssay AID720597 (Broad Institute, 2013)
